# High-throughput results as filed in PubChem BioAssay.
# Most compounds without a hit are left out; they make up all but 12% or so of the library.
# Cl transport mod: modulates chloride dependent transport by human KCC2; Q9H2X9; KCC2 cells, thallium flux FluoZin-2 fluorescence; B-score of Tl+ flux slope (higher = more flux/activation; lower = inhibition) at 10 µM; 190,000 compounds, 2.2% hits; AID 1456;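 active means thallium flux slope and its plate-corrected score both differing from the plate sample mean at a set confidence after two filtering rounds, in either direction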;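 further: slope of fluorescence scaled to starting intensity during 10 to 20 s after thallium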
# WT yeast gro inh: growth inhibition of WT yeast, mitochondrial fusion screen; mitochondrial fusion phenotypic screen, WT strain; inhibition, % at 10 µM; 190,000 compounds, 2.1% hits; AID 1362; in the data active means inhibition above about 58%; tested in S. cerevisiae
# Lmaj promast: inhibitors of Leishmania major promastigote growth; Leishmania major promastigotes, resazurin fluorescence viability; inhibition, % at 10 µM; 200,000 compounds, 9% hits; AID 1063; in the data active means inhibition above about 50%;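 further: promastigotes grown with compound for 44 hours at 28 °C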
# ROMK primary: modulates human ROMK potassium channel activity. P48048. B-score at 10 µM. Tet-inducible ROMK, thallium flux fluorescence; actives lie on both sides. AID 1918. 130,000 compounds, 2% hits;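 active means signal ratio slope over the read window, or its plate-corrected B-score, at least 3 SD from the plate mean, either direction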;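 further: B-score of the F/F0 ratio slope over 7 to 12 s after thallium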
# Calpain2 inh: calpain II (pig) inhibition; AID 1236; purified calpain II, fluorogenic peptide substrate, 30 min; inhibition, % at 16 µM; 220,000 compounds, 0.37% hits;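 active means inhibition above about 50%, limit read from the data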
# An asterisk follows results filed as active; i = inactive; / = not tested or not shown.
SMILES,Cl transport mod,WT yeast gro inh,Lmaj promast,ROMK primary,Calpain2 inh
COc1cc(C2SCC(=O)Nc3c2c(=O)[nH]n3C2CCCCCC2)cc(OC)c1OC (stereo not drawn),/,3,-4,0.12,3
COc1cccc(-n2c(CN3CCN(C)CC3)nc3ccc([N+](=O)[O-])cc3c2=O)c1,0.37,3,43,0.72,15
Cn1nc(N)c2c1N=P(N1CCOCC1)(N1CCOCC1)N=C2c1ccccc1,0.6,7,0,/,-41
Cn1cccc1/C=C1\C(=O)NC(=O)N(CCC2=CCCCC2)C1=O,-0.6,-4,-3,/,-25
CC(=O)N1N=C2C3CCN(CC3)C2C1c1ccc(F)cc1 (stereo not drawn),0.76,4,-12,0.018,1
O=C(C1c2ccccc2C(=O)N2CCc3ccccc3C12)N1CCC2(CC1)OCCO2 (stereo not drawn),/,23,-9,/,15
COc1ccc(C2SCC(=O)Nc3c2c(C)nn3-c2ccccc2)cc1 (stereo not drawn),0.3,10,100*,0.32,-17
O=C(c1ccc(Cl)cc1)C1CCCN(C2CCSCC2)C1 (stereo not drawn),-0.071,-6,91*,-0.56,-16
COc1cccc(C2(O)CCN(Cc3ccncc3)CC2)c1,-0.19,-2,92*,-0.64,11
Nc1ccncc1,1.3,1,-9,/,-16
COc1ccc(C(=O)C2CCCN(C3CSCCSC3)C2)cc1OC (stereo not drawn),0.16,0,18,0.18,1
C=CCn1c(O)c(C=NCCCOc2ccc(CC)cc2)c(=O)[nH]c1=S,0.75,-3,6,/,-17
COC(=O)C(O)(c1cn(C)c2ccccc12)C(F)(F)F (stereo not drawn),0.89,7,2,/,-14
CN1CCN(c2nc3ccccc3o2)CC1,0.071,/,/,/,-5
N=c1c2c(n(Cc3ccc(Cl)cc3Cl)c3c1CCC3)CCCC2,-0.3,70*,100*,/,-14
CCN1CCN(Cc2ccc(OC(F)(F)F)cc2)CC1,-1.9,7,89*,/,9
COc1cc(C(c2c(C)[nH]n(-c3ccccc3)c2=O)c2c(C)[nH]n(-c3ccccc3)c2=O)cc(OC)c1OC,0.6,2,95*,0.73,12
COc1ccc(CCNCc2ccc(F)cc2)cc1OC,0.21,13,50*,-0.43,3
CC(=O)N(C1=NCCCS1)c1ccc(F)cc1,0.51,3,13,/,-17
NCCc1c[nH]c2ccccc12,0.37,-7,-3,-0.44,-12
O=C1NC(=O)C(=Cc2ccccc2OCCOc2ccc([N+](=O)[O-])cc2)C(=O)N1,/,21,64*,2.3,-47
COc1cc(C(=O)Nc2ccc(Br)cc2C(=O)c2ccccc2Cl)cc(OC)c1OC,-0.49,1,51*,/,-26
CCn1c(P(C)(=O)O)nc2cc(NC(=O)c3ccccc3F)ccc21,0.59,4,-10,0.91,-14
O=c1[nH]c(=O)n(Cc2ccccc2)c(O)c1/C=N/NCCO,0.54,/,/,/,3
CCN1/C(=C\C=C\C2=[N+](CC)c3ccccc3C2(C)C)C(C)(C)c2ccccc21,i,89,99*,/,30
SMILES,Cl transport mod,WT yeast gro inh,Lmaj promast,ROMK primary,Calpain2 inh
c1ccc2c(CN3CCCCCCC3)c[nH]c2c1,/,3,98*,/,26
CN1CCc2nc(SCc3ccccc3Br)c(C#N)cc2C1,0.9,56,65*,1.2,28
CN(N)N=Nc1nc2c([nH]1)c(=O)n(C)c(=O)n2C,2.5,/,/,/,13
CC(=O)N1CCC2(CC1)CC(=O)c1cc(OCC(=O)N3CCN(C)CC3)ccc1O2,0.44,-2,-2,/,i
CC1CN=C(NCCc2ccccc2)S1 (stereo not drawn),0.62,1,3,-0.016,0
C=C(C=O)CC1CC(O)[C@]2(C)OC3CC4OC5C[C@]6(C)O[C@]7(C)CCC8OC9C[C@]%10(C)OC%11C(C)=CC(=O)OC%11CC%10OC9C[C@@H](C)C8OC7CC6O[C@]5(C)CC5OC5C4OC3CC2O1 (stereo partly drawn),-0.039,82*,101*,/,-22
O=C1C2CCCN2C(c2ccncc2)N1c1ccc(Cl)c(Cl)c1 (stereo not drawn),0.47,3,0,/,-43
